Screens as filed in PubChem.
An excerpt weighted towards active compounds, which were near 5.9% of everything screened.
GLP1R cytotox: cytotoxic in the GLP-1 receptor inverse agonist counter-screen. hit rate 0.13% among 410,000. HEK293 cAMP-luciferase reporter cells, luminescence, 24 h. Potency, µM (series often up to 38.3 µM), inactives show top-dose activity change, negative = inhibition, hits mostly inhibitors;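 note: loss of luciferase light is scored as toxicity; % is set by controls: 0 for no effect and ±100 for the full control effect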
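Cells in DMEM/10% Nu serum/1% pen-strep, 1536-well format. Pre-incubated 12 h, dosed with 23 nL compound, incubated a further 24 h. Luciferase detection, 12 min at room temp, luminescence.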
Gal4-VP16 FLuc: inhibits Gal4-VP16 luciferase reporter, ROR gamma counter-screen; Drosophila S2 Gal4-VP16 UAS-luciferase, luminescence, 20 h; Potency, µM (highest dose often 53.6 µM), without a hit: top-dose activity, negative = inhibition, hits mostly inhibitors; hit rate 3.5% among 310,000;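 note: Gal4-VP16 expression switched on by copper sulfate through the metallothionein promoter; % is set by controls: 0 for no effect and ±100 for the full control effect; nearly all actives have a fitted effect of over 50% in size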
RORg inh: ROR gamma (mouse) transcription inhibition; Potency, µM (series often up to 53.6 µM), without a hit: at the top dose activity change, negative = inhibition, most hits filed as inhibitors; hit rate 5.4% among 310,000; AID 2551; Drosophila S2 Gal4-RORgamma UAS-luciferase reporter, 20 h; note: % is set by controls: 0 for no effect and ±100 for the full control effect; nearly all actives have a fitted effect of over 60% in size
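Compounds are pin-transferred onto Drosophila Schneider cells expressing a copper-inducible Gal4–ROR gamma transactivation domain fusion. After 1 hr, copper sulfate is added to 700 uM final; luciferase is read 20 hr later.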
GLP1R inv ag: GLP-1 receptor (human) inverse agonism; AID 624417; P43220; Potency, µM (titrated, usually from 38.3 µM), inactives show at the highest dose activity change, negative = inhibition, most hits filed as inhibitors; hit rate 1.6% among 410,000; HEK293 GLP-1R CRE-luciferase, luminescence, 24 h; GLP-1R form is constitutively active; note: % is set by controls: 0 for no effect and ±100 for the full control effect; nearly all actives have a fitted effect of over 55% in size
Target sequence (P43220 whole entry, looked up): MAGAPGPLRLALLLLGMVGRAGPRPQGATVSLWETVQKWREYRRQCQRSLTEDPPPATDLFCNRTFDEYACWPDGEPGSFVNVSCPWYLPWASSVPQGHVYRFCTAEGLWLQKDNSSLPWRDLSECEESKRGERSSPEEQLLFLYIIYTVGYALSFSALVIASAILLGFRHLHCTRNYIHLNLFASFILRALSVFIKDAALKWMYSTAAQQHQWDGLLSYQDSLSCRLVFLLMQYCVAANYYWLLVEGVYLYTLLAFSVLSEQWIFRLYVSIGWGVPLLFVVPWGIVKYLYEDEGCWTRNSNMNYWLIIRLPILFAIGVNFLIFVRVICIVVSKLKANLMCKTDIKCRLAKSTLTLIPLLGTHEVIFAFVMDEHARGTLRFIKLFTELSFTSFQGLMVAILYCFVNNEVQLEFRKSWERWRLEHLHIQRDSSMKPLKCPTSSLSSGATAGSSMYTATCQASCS
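Using stably transfected HEK293 (constitutively active GLP-1R, cAMP-luciferase reporter), compounds were incubated 24 hr and luciferase measured by luminescence.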
GLP1R ag: GLP-1 receptor (human) agonism; P43220; HEK293 GLP-1R CRE-luciferase, luminescence, 4-6 h; cells express a hypersensitive GLP-1R form; Potency, µM (top dose mostly 45.6 µM), inactives show at the highest dose activation, actives largely listed as activators; hit rate 0.007% among 380,000; note: % of control where 0% means no effect
Active calls of the source: *; i = inactive; ? = inconclusive; · = no result given; [ ] = another dose, or the depositor's remark. Calls come from the whole dose curve; as a rule, active = well fitted curve in the direction sought with a large enough effect; inconclusive = small, poorly fitted or top-dose-only effect, or another doubt; inactive = no such curve, though single readings can be large; an effect the other way counts as inactive or inconclusive. Potency is the fitted concentration of half-maximal effect.

SMILES	GLP1R cytotox	Gal4-VP16 FLuc	RORg inh	GLP1R inv ag	GLP1R ag
O=C(CNC(=O)c1ccccc1Br)N/N=C/c1ccccc1O	-1%[7.66 µM]	?	3.2µM*	0%[7.66 µM]	1%
CCNC(=S)N/N=C/c1sccc1C	·	3.2µM*	0.4µM*	·	·
Cc1ccc(-c2ccc(/C=N/NC(=S)Nc3ccccc3)o2)cc1[N+](=O)[O-]	7%	13µM*	0.89µM*	0%	5%
O=C(N/N=C/c1ccc(Cl)s1)c1ccccc1[N+](=O)[O-]	-11%	7.1µM*	6.3µM*	?	14%
COc1ccc(CCNC(=O)c2ccc3c(c2)N(Cc2ccc(Cl)cc2)C(=O)c2ccccc2S3)cc1OC	-1%	·	·	-13%	·
CC(=O)N(C(C)=O)c1nc(-c2ccccc2)cn1/N=C/c1ccccc1	?	-25%	23%	7.9µM*	1%
O=C(COc1ccc(Cl)cc1Cl)NNC(=S)Nc1ccc(F)cc1	5%	?	3.5µM*	-9%	1%
COc1ccc(-c2oc3c(OC)c(OC)c(OC)c(O)c3c(=O)c2OC)cc1OC	-15%	?	11µM*	2.8µM*	8%
Cc1ccc(/C=N/NC(=O)c2cccc(S(=O)(=O)Nc3ccccc3Cl)c2)o1	-4%	?	13µM*	1%	-2%
COc1ccccc1C(=O)Nc1cccc(OCc2cc(=O)n3c4c(sc3n2)CCCC4)c1	-8%	·	·	-3%	-2%
CCOc1ccc(C(=O)NCc2ccc3c(c2)CCN3C(=O)c2ccc(Cl)cc2)cc1	-19%	·	·	5%	·
COc1cc(NC(=O)Nc2nnc(N3CCCCCC3)s2)cc(OC)c1	-19%	·	·	10%	·
CCCCSCCCNC(=S)Nc1ccccc1C	?	?	2.5µM*	?	14%
Cc1oc(-c2ccccc2Cl)nc1CS(=O)(=O)CC(=O)NC(C)c1ccccc1 (stereo unspecified)	-9%	-7%	9%	?	13%
CC(C)(C)[C@]1(O)CCN2CC3c4ccccc4CCc4cccc(c43)[C@@H]2C1 (stereo partly specified)	·	-15%	-24%	·	0%
CCOc1ccccc1C(=O)NCC(c1ccc(N(C)C)cc1)N1CCc2ccccc21 (stereo unspecified)	2%	·	·	4%	·
NC(N)=N/N=C/c1cc([N+](=O)[O-])ccc1O	-18%	-8%	18%	19%	-6%
Cc1noc(C)c1CSc1nc2ccccc2n1CCc1ccccc1	-2%	?	7.1µM*	-2%	17%
COc1cccc(/C=N/NC(=O)C(C)n2nc(C)c([N+](=O)[O-])c2C)c1O (stereo unspecified)	?	0.04µM*	0.18µM*	1.8µM*	-3%
Clc1ccc(OCCN2CCN(c3ncnc4sccc34)CC2)cc1	1%	0.63µM*	?	?	2%
CC(C)(C)c1ccc(OCc2ccc(C(=O)N/N=C3\CC4CC=CC34)cc2)cc1 (stereo unspecified)	9%	4.5µM*	7.9µM*	1%	7%
CC(=O)CSc1cc(-c2ccccc2)nc2ncnn12	?	16µM*	2.5µM*	?	13%
O=C(/C=C/Nc1ccccc1Br)c1ccccn1	-3%	?	?	2µM*	-22%
CN(c1ccccc1)S(=O)(=O)c1cccc(NC(=O)COc2cccc([N+](=O)[O-])c2)c1	-7%	·	·	10µM*	-1%
COc1ccccc1/C=C\C=N\n1c(C2CCCCC2)n[nH]c1=S	-4%	?	2.2µM*	-48%	12%
SMILES	GLP1R cytotox	Gal4-VP16 FLuc	RORg inh	GLP1R inv ag	GLP1R ag
COc1ccc(-c2noc(CSc3nc4ccccc4[nH]3)n2)cc1OC	2%	·	·	1%	11%
COc1ccc(NC(=S)/N=C(\N)Nc2nc(C)c3ccc(C)cc3n2)cc1	-8%	2µM*	0.63µM*	?	0%
CCOC(=O)c1ccccc1NC(=O)Cn1ncc2c([nH]c3ccccc32)c1=O	0%	·	·	-20%	·
O=C(NNc1ncnc2c1cnn2-c1cccc(Cl)c1)c1ccco1	-19%	7.1µM*	5µM*	2%	4%
COc1cccc(NS(=O)(=O)c2ccc3c(c2)CCN3C(C)=O)c1	3%	16µM*	?	0%	-1%
Cc1cccc(C(=O)NC(=S)Nc2ccc(N3CCOCC3)cc2)c1	0%	7.1µM*	4µM*	24%	1%
COc1ccc(CN(C)Cc2nc(Cc3cccc(F)c3)no2)c2cccnc12	-4%	7.1µM*	?	13%	22%
CCC(C)NC(=O)CSc1nnc(-c2cc(OC)c(OC)c(OC)c2)c(-c2cc(OC)c(OC)c(OC)c2)n1 (stereo unspecified)	-12%	?	2.8µM*	36%	3%
NC(=S)N/N=C/c1ccc2c(c1)OCCO2	3%	?	11µM*	11%	6%
CNC(=O)C1(C(F)(F)F)C/C(=C\Cc2ccccc2)CCCO1 (stereo unspecified)	·	8%	39%	·	·
O=C(CSc1cccc[n+]1[O-])N1CCCCCC1	11%[7.66 µM]	1%	-22%	2%[7.66 µM]	-1%
CC(C)CN(CC(C)C)S(=O)(=O)N1CCC(C(=O)NC2CCCCCCC2)CC1	-7%	-1%	12%	0%	2%
COc1ccc(C2C3C=CCC(c4cccc(/C=C/c5ccccc5)c4)C3C(=O)N2Cc2ccccc2)cc1Cl (stereo unspecified)	·	5%	12%	·	·
COc1ccc(-c2noc(CSc3nnc(Cc4ccccc4)n3-c3ccccc3)n2)cc1OC	0%	·	·	?	·
CCCCNc1nc(C#N)nc(Nc2ccccc2)n1	·	-21%	·	·	·
O=C1CC(C(=O)Nc2ccccc2)S/C(=N\NC(=O)c2ccccc2Cl)N1 (stereo unspecified)	-1%	5µM*	3.2µM*	6%	6%
COc1cc2c(cc1OC)C(C)=NC1(CCCCC1)C2	12%	-4%	1%	11%	1%
Cc1ccc(-n2c(C)cc(C(=O)C(=O)Nc3ccccc3)c2C)c(C)c1	-7%	·	·	?	·
Cc1ccc(C(=O)N(Nc2nc3ccccc3s2)C(=O)c2ccc(C)cc2)cc1	4%	11µM*	8.9µM*	11%	12%
Cc1ccc(-c2nn(-c3ccccc3)c3[nH]c(=O)c(CNCCN(C)C)cc23)cc1	·	7.9µM*	4µM*	·	·
Fc1cccc(/C=N/Nc2ccccn2)c1	?	?	11µM*	?	0%
O=C(N/N=C1\CC(c2ccccc2)Oc2ccccc21)c1ccc(O)cc1 (stereo unspecified)	-25%	?	-38%	?	21%
O=C(NNC(=S)Nc1ccccc1)C1CC1	-15%	0%	?	0%	-4%
C=CC[C@@H]1C=C[C@H](O/N=C(\C)CCN2CCCCc3nc(C)c(C)cc32)[C@H](CO)O1	·	8%[10 µM]	-16%[10 µM]	·	·
CCn1nnc2cc(C(=O)Nc3ccc(Br)cc3F)ccc21	-14%	·	·	10%	·
SMILES	GLP1R cytotox	Gal4-VP16 FLuc	RORg inh	GLP1R inv ag	GLP1R ag
O=C(CNC(=O)c1ccccc1Br)N/N=C/c1cccs1	0%	1%	0%	9%	-1%
Cc1cc(C)c(C)c(S(=O)(=O)ON2C(=O)c3ccccc3C2=O)c1C	3%	13µM*	?	-23%	9%
CC(C)(C)N1C(=O)[C@H]2[C@@H]3[C@H](O)C=CC(=O)[C@H]3CC[C@H]2C1=O	·	5%[10 µM]	3%[10 µM]	·	·
C=C(C)CNC(=S)Nc1cccc2cnccc12	4%	-23%	-18%	-2%	1%
COc1ccccc1NC(=O)C1=C(C)N(c2ccccc2)C(=S)NC1c1cccc(C(F)(F)F)c1 (stereo unspecified)	?	-9%	-24%	?	1%
COc1ccccc1CNC(=O)c1cccc(-c2ccccc2OC)n1	·	7%	?	·	·
